According to the supplement of paper PMC12282887:
± gives the standard deviation of the averaged measurements.

Tests used:
Experiment in all cases: promoter activity interaction Z-score (Lux/OD deviation from empty-vector control); higher = stronger promoter induction by the compound
[1] = test system: E. coli BW25113 acrABp lux reporter
In short: (§1)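 Reporter strains of E. coli BW25113 grew at 37°C in 40 µl LB Lennox in 384-well plates. Readings of OD600 and luminescence were taken every 30 min over 12 h, integrated over 0–8 h (wild type) or 1–9 h (deletion strains), and wells below 10% of the median growth value were excluded. Scores are Z-transformed residuals of growth-normalised luminescence from a fit against a control.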

[2] = test system: E. coli BW25113 micFp lux reporter
In short: as §1

[3] = test system: E. coli BW25113 ompFp lux reporter
In short: as §1

[4] = test system: E. coli BW25113 robp lux reporter
In short: as §1

[5] = test system: E. coli BW25113 soxSp lux reporter
In short: as §1

[6] = test system: E. coli BW25113 tolCp lux reporter
In short: as §1

[7] = 11.9 µg/ml, genetic background: wild type
[8] = 11.9 µg/ml, genetic background: ΔmarA
[9] = 11.9 µg/ml, genetic background: Δrob
[10] = 11.9 µg/ml, genetic background: ΔsoxS
[11] = 23.7 µg/ml, genetic background: wild type
[12] = 23.7 µg/ml, genetic background: ΔmarA
[13] = 23.7 µg/ml, genetic background: Δrob
[14] = 23.7 µg/ml, genetic background: ΔsoxS
[15] = 47.4 µg/ml, genetic background: wild type
[16] = 47.4 µg/ml, genetic background: ΔmarA
[17] = 47.4 µg/ml, genetic background: Δrob
[18] = 47.4 µg/ml, genetic background: ΔsoxS
[19] = 94.8 µg/ml, genetic background: wild type
[20] = 94.8 µg/ml, genetic background: ΔmarA
[21] = 94.8 µg/ml, genetic background: Δrob
[22] = 94.8 µg/ml, genetic background: ΔsoxS

## NCCc1ccc(O)c(O)c1 [Dopamine]
[1]; [7]
  promoter activity interaction Z-score: 0.174 ± 0.27
[1]; [8]
  promoter activity interaction Z-score: -0.87 ± 0.6
[1]; [9]
  promoter activity interaction Z-score: -0.259 ± 0.25
[1]; [10]
  promoter activity interaction Z-score: 0.316 ± 0.49
[1]; [11]
  promoter activity interaction Z-score: -0.0683 ± 0.28
[1]; [12]
  promoter activity interaction Z-score: -0.0201 ± 0.65
[1]; [13]
  promoter activity interaction Z-score: -0.428 ± 0.0062
[1]; [14]
  promoter activity interaction Z-score: -0.0876 ± 0.18
[1]; [15]
  promoter activity interaction Z-score: 0.18 ± 0.084
[1]; [16]
  promoter activity interaction Z-score: -1.12 ± 0.53
[1]; [17]
  promoter activity interaction Z-score: -0.499 ± 0.094
[1]; [18]
  promoter activity interaction Z-score: -0.0203 ± 0.46
[1]; [19]
  promoter activity interaction Z-score: -0.304 ± 0.4
[1]; [20]
  promoter activity interaction Z-score: -0.754 ± 0.56
[1]; [21]
  promoter activity interaction Z-score: -0.623 ± 0.094
[1]; [22]
  promoter activity interaction Z-score: -0.852 ± 0.031
[2]; [7]
  promoter activity interaction Z-score: -0.0957 ± 0.4
[2]; [8]
  promoter activity interaction Z-score: -0.00669 ± 0.09
[2]; [9]
  promoter activity interaction Z-score: -0.0714 ± 0.048
[2]; [10]
  promoter activity interaction Z-score: -0.289 ± 0.13
[2]; [11]
  promoter activity interaction Z-score: 0.149 ± 0.39
[2]; [12]
  promoter activity interaction Z-score: 0.0171 ± 0.089
[2]; [13]
  promoter activity interaction Z-score: -0.0648 ± 0.13
[2]; [14]
  promoter activity interaction Z-score: -0.0534 ± 0.087
[2]; [15]
  promoter activity interaction Z-score: -0.077 ± 0.31
[2]; [16]
  promoter activity interaction Z-score: -0.0143 ± 0.025
[2]; [17]
  promoter activity interaction Z-score: -0.12 ± 0.027
[2]; [18]
  promoter activity interaction Z-score: -0.221 ± 0.014
[2]; [19]
  promoter activity interaction Z-score: -0.3274 ± 0.00091
[2]; [20]
  promoter activity interaction Z-score: 0.0328 ± 0.11
[2]; [21]
  promoter activity interaction Z-score: -0.149 ± 0.093
[2]; [22]
  promoter activity interaction Z-score: -0.745 ± 0.067
[3]; [7]
  promoter activity interaction Z-score: 0.401 ± 0.57
[3]; [8]
  promoter activity interaction Z-score: -0.363 ± 0.16
[3]; [9]
  promoter activity interaction Z-score: -0.182 ± 0.48
[3]; [10]
  promoter activity interaction Z-score: -0.36 ± 0.38
[3]; [11]
  promoter activity interaction Z-score: -0.18 ± 0.33
[3]; [12]
  promoter activity interaction Z-score: 0.285 ± 0.88
[3]; [13]
  promoter activity interaction Z-score: -0.131 ± 0.68
[3]; [14]
  promoter activity interaction Z-score: -0.722 ± 0.37
[3]; [15]
  promoter activity interaction Z-score: 0.112 ± 0.24
[3]; [16]
  promoter activity interaction Z-score: -0.55 ± 0.36
[3]; [17]
  promoter activity interaction Z-score: -0.52 ± 0.2
[3]; [18]
  promoter activity interaction Z-score: -0.843 ± 0.13
[3]; [19]
  promoter activity interaction Z-score: -0.811 ± 0.18
[3]; [20]
  promoter activity interaction Z-score: -0.358 ± 0.12
[3]; [21]
  promoter activity interaction Z-score: -0.473 ± 0.64
[3]; [22]
  promoter activity interaction Z-score: -1.22 ± 0.11
[4]; [7]
  promoter activity interaction Z-score: 0.58 ± 0.43
[4]; [8]
  promoter activity interaction Z-score: -0.0165 ± 0.28
[4]; [9]
  promoter activity interaction Z-score: -0.285 ± 0.42
[4]; [10]
  promoter activity interaction Z-score: -0.285 ± 0.27
[4]; [11]
  promoter activity interaction Z-score: 0.285 ± 0.52
[4]; [12]
  promoter activity interaction Z-score: 1.42 ± 1.2
[4]; [13]
  promoter activity interaction Z-score: -0.0375 ± 0.68
[4]; [14]
  promoter activity interaction Z-score: 0.593 ± 1.6
[4]; [15]
  promoter activity interaction Z-score: 0.737 ± 0.14
[4]; [16]
  promoter activity interaction Z-score: -0.645 ± 0.12
[4]; [17]
  promoter activity interaction Z-score: -0.805 ± 0.17
[4]; [18]
  promoter activity interaction Z-score: -1.1 ± 0.16
[4]; [19]
  promoter activity interaction Z-score: -0.828 ± 0.0096
[4]; [20]
  promoter activity interaction Z-score: 0.583 ± 0.9
[4]; [21]
  promoter activity interaction Z-score: -1.32 ± 0.2
[4]; [22]
  promoter activity interaction Z-score: -2.04 ± 0.13
[5]; [7]
  promoter activity interaction Z-score: 0.474 ± 0.25
[5]; [8]
  promoter activity interaction Z-score: -0.0183 ± 0.11
[5]; [9]
  promoter activity interaction Z-score: -0.0377 ± 0.026
[5]; [10]
  promoter activity interaction Z-score: -0.0441 ± 0.24
[5]; [11]
  promoter activity interaction Z-score: 0.394 ± 0.015
[5]; [12]
  promoter activity interaction Z-score: 0.0576 ± 0.031
[5]; [13]
  promoter activity interaction Z-score: -0.0399 ± 0.15
[5]; [14]
  promoter activity interaction Z-score: -0.277 ± 0.03
[5]; [15]
  promoter activity interaction Z-score: 0.201 ± 0.11
[5]; [16]
  promoter activity interaction Z-score: -0.0617 ± 0.12
[5]; [17]
  promoter activity interaction Z-score: -0.00712 ± 0.2
[5]; [18]
  promoter activity interaction Z-score: -0.3 ± 0.13
[5]; [19]
  promoter activity interaction Z-score: -0.211 ± 0.15
[5]; [20]
  promoter activity interaction Z-score: -0.1512 ± 0.0014
[5]; [21]
  promoter activity interaction Z-score: -0.176 ± 0.19
[5]; [22]
  promoter activity interaction Z-score: -0.581 ± 0.061
[6]; [7]
  promoter activity interaction Z-score: 0.393 ± 0.4
[6]; [8]
  promoter activity interaction Z-score: -0.496 ± 0.057
[6]; [9]
  promoter activity interaction Z-score: -0.398 ± 0.89
[6]; [10]
  promoter activity interaction Z-score: 0.889 ± 0.7
[6]; [11]
  promoter activity interaction Z-score: 0.663 ± 0.58
[6]; [12]
  promoter activity interaction Z-score: 0.117 ± 0.58
[6]; [13]
  promoter activity interaction Z-score: -0.413 ± 0.2
[6]; [14]
  promoter activity interaction Z-score: -0.0415 ± 0.32
[6]; [15]
  promoter activity interaction Z-score: -0.164 ± 0.13
[6]; [16]
  promoter activity interaction Z-score: -0.559 ± 0.79
[6]; [17]
  promoter activity interaction Z-score: -0.226 ± 0.6
[6]; [18]
  promoter activity interaction Z-score: -0.165 ± 0.64
[6]; [19]
  promoter activity interaction Z-score: -0.754 ± 0.24
[6]; [20]
  promoter activity interaction Z-score: -0.55 ± 0.46
[6]; [21]
  promoter activity interaction Z-score: -0.192 ± 0.73
[6]; [22]
  promoter activity interaction Z-score: -1 ± 0.74
